# Test results taken from PubChem BioAssay (NCATS).
# Inconclusive results are not listed. A call without a number means that no potency is given here. Values without a mark were called inactive. Activity calls are given as the source filed them. Calls follow the shape of the dose curve; as a rule, active = well fitted inhibition curve with a large enough effect; inconclusive = small, poorly fitted or top-dose-only effect; inactive = flat fitted curve, though single readings scatter.
# Key:
# JCK = test: qHTS profiling for inhibitors of Plasmodium falciparum proliferation (AID 504749); also: potency is read from the fitted curve at half-maximal effect; conditions: P. falciparum in erythrocytes, SYBR Green DNA, 72 h; series mostly up to 28.7 µM
# Procedure, shortened: (§1)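 Infected RBCs, 0.3% parasitemia/2.5% Hct final; cpd 72 h, 37 C, 5% CO2; lysis buffer with saponin/triton/SYBR Green I, o/n RT dark; FI 485/535; norm. to artemisinin (0.29 uM) and DMSO.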
# P93_24 = test: as above; conditions: P. falciparum in erythrocytes, SYBR Green DNA, 72 h; series mostly up to 28.7 µM
# Procedure, shortened: as §1
# P94_40 = test: as above; conditions: P. falciparum in erythrocytes, SYBR Green DNA, 72 h; series mostly up to 28.7 µM
# Procedure, shortened: as §1
# PAD = test: as above; conditions: P. falciparum in erythrocytes, SYBR Green DNA, 72 h; series mostly up to 28.7 µM
# Procedure, shortened: as §1
# PC49 = test: as above; conditions: P. falciparum in erythrocytes, SYBR Green DNA, 72 h; series mostly up to 28.7 µM
# Procedure, shortened: as §1
# SC27B = test: as above; conditions: P. falciparum in erythrocytes, SYBR Green DNA, 72 h; series mostly up to 28.7 µM
# Procedure, shortened: as §1
# TAB109 = test: as above; conditions: P. falciparum in erythrocytes, SYBR Green DNA, 72 h; series mostly up to 28.7 µM
# Procedure, shortened: as §1
# TAB113 = test: as above; conditions: P. falciparum in erythrocytes, SYBR Green DNA, 72 h; series mostly up to 28.7 µM
# Procedure, shortened: as §1
# TAB165 = test: as above; conditions: P. falciparum in erythrocytes, SYBR Green DNA, 72 h; series mostly up to 28.7 µM
# Procedure, shortened: as §1
# W2 = test: as above; conditions: P. falciparum in erythrocytes, SYBR Green DNA, 72 h; series mostly up to 28.7 µM
# Procedure, shortened: as §1
# CRL-7250 = normal cell line; test: Cytotoxic Profiling of Annotated Libraries Using Quantitative High-Throughput Screening (AID 1296008); conditions: Five cell lines viability, CellTiter-Glo ATP luminescence, 48-72 h; max response: stronger effect = lower value; also: potency is read from the fitted curve at half-maximal effect
# Procedure, shortened: (§2)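 Cytotoxicity was measured as CellTiter-Glo ATP luminescence, read after 10 min at room temperature. Compound treatment of the cells lasted 48 or 72 hr at 37 degrees Celsius in a qHTS format.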
# HEK293 = test: as above; conditions: Five cell lines viability, CellTiter-Glo ATP luminescence, 48-72 h; max response: stronger effect = lower value
# Procedure, shortened: as §2
# HaCat [1] = test: as above; conditions: Five cell lines viability, CellTiter-Glo ATP luminescence, 48-72 h; max response: stronger effect = lower value
# Procedure, shortened: as §2
# KB-3-1 = test: as above; conditions: Five cell lines viability, CellTiter-Glo ATP luminescence, 48-72 h; max response: stronger effect = lower value
# Procedure, shortened: as §2
# NIH3T3 = test: as above; conditions: Five cell lines viability, CellTiter-Glo ATP luminescence, 48-72 h; max response: stronger effect = lower value
# Procedure, shortened: as §2
# N140 = test: qHTS profiling for inhibitors of Plasmodium falciparum proliferation (AID 504749); also: potency is read from the fitted curve at half-maximal effect; conditions: P. falciparum in erythrocytes, SYBR Green DNA, 72 h; series mostly up to 28.7 µM
# Procedure, shortened: as §1
# PC15 = test: as above; conditions: P. falciparum in erythrocytes, SYBR Green DNA, 72 h; series mostly up to 28.7 µM
# Procedure, shortened: as §1
# PC26 = test: as above; conditions: P. falciparum in erythrocytes, SYBR Green DNA, 72 h; series mostly up to 28.7 µM
# Procedure, shortened: as §1
# HACAT [2] = test: qHTS assay to identify novel small-molecules to repurpose for Merkel cell carcinoma treatment (AID 1296009); conditions: MCC and control cell lines, CellTiter-Glo viability, 72 h; at 44.8 µM (top of the series) unless noted
# Procedure, shortened: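 72 hr, 37 degree celsius; NPC 8-pt / MIPE 11-pt dose response; compound pinned in DMSO; CellTiter-Glo, 10 min RT, luminescence; normalized to no-cell and DMSO controls.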
# Also: nearly all actives have a fitted effect of over 60% in size.
compound,measurement,setting,value
CC[N+](CC)(CCNC(=O)C(=O)NCC[N+](CC)(CC)Cc1ccccc1Cl)Cc1ccccc1Cl,Potency,JCK,10 µM (active)
same,Potency,P93_24,0.794 µM (active)
same,Potency,P94_40,0.316 µM (active)
same,Potency,PAD,2.82 µM (active)
same,Potency,PC49,5.01 µM (active)
same,Potency,SC27B,3.98 µM (active)
same,Potency,TAB109,1.41 µM (active)
same,Potency,TAB113,3.16 µM (active)
same,Potency,TAB165,1.26 µM (active)
same,Potency,W2,1.2 µM (active)
same,outcome,CRL-7250,inactive
same,max response,HEK293,2.37%
same,max response,HaCat [1],-1.93%
same,max response,KB-3-1,-5.89%
same,max response,NIH3T3,3.32%
CC(C)COC(=O)c1ccc(N)cc1,Potency,N140,inactive
same,Potency,P93_24,inactive
same,Potency,PAD,inactive
same,Potency,PC15,inactive
same,Potency,PC26,inactive
same,Potency,PC49,inactive
same,Potency,SC27B,inactive
same,Potency,TAB113,inactive
same,Potency,TAB165,inactive
same,Potency,W2,inactive
same,max response,CRL-7250,2.7%
same,max response,HEK293,-1.38%
same,outcome,HaCat [1],inactive
same,max response,NIH3T3,3.91%
same,outcome,HACAT [2],inactive
CCOc1ccc(Cc2nccc3cc(OCC)c(OCC)cc23)cc1OCC,Potency,JCK,10 µM (active)
same,Potency,N140,inactive
same,Potency,P93_24,inactive
same,Potency,P94_40,inactive
same,Potency,PAD,inactive
same,Potency,PC15,inactive
same,Potency,SC27B,inactive
same,Potency,TAB109,inactive
same,Potency,TAB113,inactive
same,Potency,CRL-7250,15 µM (active)
same,Potency,HEK293,7.5 µM (active)
same,max response,HaCat [1],-22.8%
same,max response,NIH3T3,-24.3%
CCn1cc(C(=O)O)c(=O)c2cnc(N3CCCC3)nc21,Potency,JCK,inactive
same,Potency,N140,inactive
same,Potency,P93_24,inactive
same,Potency,P94_40,inactive
same,Potency,PAD,inactive
same,Potency,PC15,inactive
same,Potency,PC26,inactive
same,Potency,PC49,inactive
same,Potency,SC27B,inactive
same,Potency,TAB109,inactive
same,Potency,TAB113,inactive
same,Potency,TAB165,inactive
same,Potency,W2,inactive
same,max response,CRL-7250,4.85%
same,max response,HEK293,1.04%
same,max response,HaCat [1],-10.2%
same,max response,KB-3-1,8.93%
same,max response,NIH3T3,-2.06%
COC(=O)[C@@H]1CC2=CC(=O)CC[C@]2(C)[C@@]23O[C@@H]2C[C@@]2(C)[C@@H](CC[C@@]24CCC(=O)O4)[C@H]13,Potency,JCK,inactive
same,Potency,N140,inactive
same,Potency,P93_24,inactive
same,Potency,P94_40,inactive
same,Potency,PAD,inactive
same,Potency,PC15,inactive
same,Potency,PC26,inactive
same,Potency,PC49,inactive
same,Potency,SC27B,inactive
same,Potency,TAB109,inactive
same,Potency,TAB113,inactive
same,Potency,TAB165,inactive
same,Potency,W2,inactive
same,max response,CRL-7250,-2.8%
same,max response,HEK293,3.69%
same,outcome,HaCat [1],inactive
same,outcome,NIH3T3,inactive
same,outcome,HACAT [2],inactive
O=C1OCCN1/N=C/c1ccc([N+](=O)[O-])o1,Potency,P93_24,11.2 µM (active)
same,Potency,PC15,inactive
same,Potency,TAB109,7.94 µM (active)
same,Potency,TAB165,11.2 µM (active)
same,Potency,W2,15.1 µM (active)
same,max response,CRL-7250,-8.39%
same,max response,HEK293,-25%
same,outcome,HaCat [1],inactive
same,max response,KB-3-1,-3.42%
same,outcome,NIH3T3,inactive
same,outcome,HACAT [2],inactive
CCOC(=O)c1cccc(N)c1,Potency,JCK,inactive
same,Potency,N140,inactive
same,Potency,P93_24,inactive
same,Potency,P94_40,inactive
same,Potency,PAD,inactive
same,Potency,PC15,inactive
same,Potency,PC26,16.9 µM (active)
same,Potency,PC49,inactive
same,Potency,SC27B,inactive
same,Potency,TAB109,inactive
same,Potency,TAB113,inactive
same,Potency,TAB165,inactive
same,max response,CRL-7250,-5.88%
same,max response,HEK293,-0.911%
same,max response,HaCat [1],-20.5%
same,max response,KB-3-1,-6.64%
same,max response,NIH3T3,-6.41%
CCOc1ccc(NC(=O)CC(C)O)cc1 (stereo not given),Potency,JCK,inactive
same,Potency,N140,inactive
same,Potency,P93_24,inactive
same,Potency,P94_40,inactive
same,Potency,PAD,inactive
same,Potency,PC15,inactive
same,Potency,PC26,inactive
same,Potency,PC49,inactive
same,Potency,SC27B,inactive
same,Potency,TAB109,inactive
same,Potency,TAB113,inactive
same,Potency,TAB165,inactive
same,max response,CRL-7250,-0.463%
same,max response,HEK293,2.44%
same,max response,HaCat [1],-5.23%
same,max response,KB-3-1,-22.8%
same,max response,NIH3T3,4.45%
CCCCCCCCCCCCCCCCCC(=O)OCC(O)CO (stereo not given),Potency,N140,inactive
same,Potency,P94_40,inactive
same,Potency,PAD,inactive
same,Potency,PC15,inactive
same,Potency,PC26,inactive
same,Potency,PC49,inactive
same,Potency,SC27B,inactive
same,Potency,TAB109,inactive
same,Potency,TAB113,inactive
same,Potency,TAB165,inactive
same,Potency,W2,inactive
same,outcome,CRL-7250,inactive
same,max response,HEK293,-6.82%
same,max response,HaCat [1],4.32%
same,max response,KB-3-1,-3.37%
same,max response,NIH3T3,1.82%
CC1(C)O[C@@H]2C[C@H]3[C@@H]4C[C@H](F)C5=CC(=O)C=C[C@]5(C)[C@H]4[C@@H](O)C[C@]3(C)[C@]2(C(=O)CO)O1,max response,CRL-7250,-27.4%
same,max response,HEK293,-23.8%
same,max response,NIH3T3,-4.68%
CCCN1CCCC[C@H]1C(=O)Nc1c(C)cccc1C,Potency,JCK,inactive
same,Potency,N140,inactive
same,Potency,P93_24,inactive
same,Potency,P94_40,inactive
same,Potency,PAD,inactive
same,Potency,PC15,inactive
same,Potency,PC26,inactive
same,Potency,PC49,inactive
same,Potency,SC27B,inactive
same,Potency,TAB109,inactive
same,Potency,TAB113,inactive
same,Potency,TAB165,inactive
same,Potency,W2,4.78 µM (active)
same,max response,CRL-7250,-6.22%
same,max response,HEK293,-0.54%
same,outcome,HaCat [1],inactive
same,max response,KB-3-1,-10%
same,max response,NIH3T3,-2.9%
same,outcome,HACAT [2],inactive
Cc1cc(=O)n(-c2ccccc2)n1C,Potency,JCK,inactive
same,Potency,N140,inactive
same,Potency,P93_24,inactive
same,Potency,P94_40,inactive
same,Potency,PAD,inactive
same,Potency,PC15,inactive
same,Potency,PC26,inactive
same,Potency,PC49,inactive
same,Potency,SC27B,inactive
same,Potency,TAB109,inactive
same,Potency,TAB113,inactive
same,Potency,TAB165,inactive
same,Potency,W2,inactive
same,max response,CRL-7250,2.86%
same,max response,HEK293,-47.4%
same,max response,HaCat [1],-15.6%
same,max response,KB-3-1,3.76%
same,max response,NIH3T3,-41.4%
